Source: PubChem
Tau FP inhib = inhibitors of human tau fibril formation; P10636; K18 P301L tau heparin fibrillization, Alexa594 FP, 6 h; Potency, µM (highest dose often 57.7 µM), most hits filed as inhibitors; AID 1468; 280,000 compounds, 0.39% hits; further: nearly all actives have a fitted effect of over 55% in size
Target sequence (P10636 561-689 P618L limits assumed): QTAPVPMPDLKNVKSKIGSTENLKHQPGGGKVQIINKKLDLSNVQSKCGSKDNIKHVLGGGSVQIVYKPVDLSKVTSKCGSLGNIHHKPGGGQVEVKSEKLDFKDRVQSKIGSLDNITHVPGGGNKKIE
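Human tau K18 […] P301L fragment, 15 uM unlabeled plus 0.24 uM Alexa 594-labeled tau (final), with compound and 20 uM heparin in 100 mM sodium acetate pH 7; 6 hr at 37 C, then Alexa 594 FP read.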
FBPA coupling cs = counter-screen for Giardia aldolase inhibitors: coupling enzyme system; activity change, negative = inhibition, % at 58.2 µM, hits read low; 290,000 compounds, 0.67% hits; coupling enzyme system counterscreen, AmpLite Red fluorescence; in the data active means activity change below about -30%
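Compounds tested against the coupling enzymes alone at 57.5 uM final; readout was AmpLite Red fluorescence (525/598 nm) after 20 min at RT.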
Tau fibril ThT = blocks human tau fibril formation measured by thioflavin T; recombinant tau K18 P301L, heparin-induced fibrillization, ThT fluorescence; 270,000 compounds, 2.1% hits; Potency, µM (highest dose often 57.4 µM), usual class: inhibitors; AID 1460; P10636; further: nearly all actives have a fitted effect of over 55% in size
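Using a mix of unlabeled (15 uM) and Alexa 594-labeled (0.24 uM) tau K18 P301L, heparin-triggered fibrillization over 6 hr at 37 C was scored by ThT fluorescence.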
Sfp PPTase inh = inhibitors of Bacillus subtilis Sfp phosphopantetheinyl transferase; Q9F4F7; Biochemical Sfp PPTase activity, qHTS; Potency, µM, most hits filed as inhibitors; 310,000 compounds, 3.5% hits; AID 1490;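 further: the enzyme is Sfp with the accession as filed and its product quenches rhodamine fluorescence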
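Buffer: 50 mM Hepes-Na pH 7.6, 10 mM MgCl2, 0.01% Nonidet P-40, 0.01% BSA. Enzyme 15 nM, pre-exposed to compound 15 min; substrates then added and fluorescence change tracked over 30 min.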
JMJD2E inh = JMJD2E (human) inhibition | B2RXH2 | JMJD2E catalytic domain, FDH-coupled NADH fluorescence (FDH is formaldehyde dehydrogenase) | Potency, µM (series often up to 57.1 µM), most hits filed as inhibitors | 230,000 compounds, 1.6% hits | AID 2147; active means well fitted inhibition curve with a large enough effect, not every such curve was filed as active; inconclusive means small, poorly fitted or top-dose-only effect, or another doubt; inactive means no such curve, though single readings can be large or run the other way; further: nearly all actives have a fitted effect of over 50% in size
Target sequence (B2RXH2 1-337 limits assumed): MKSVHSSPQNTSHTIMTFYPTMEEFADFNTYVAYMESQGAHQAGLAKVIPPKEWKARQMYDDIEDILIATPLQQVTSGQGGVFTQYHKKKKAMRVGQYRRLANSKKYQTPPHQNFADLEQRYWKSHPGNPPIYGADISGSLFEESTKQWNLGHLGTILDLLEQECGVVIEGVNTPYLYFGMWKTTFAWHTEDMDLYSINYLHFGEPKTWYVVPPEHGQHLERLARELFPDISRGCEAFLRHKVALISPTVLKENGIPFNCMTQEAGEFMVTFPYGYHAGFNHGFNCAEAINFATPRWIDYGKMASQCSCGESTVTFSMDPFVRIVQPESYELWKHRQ
Tau fluor cs = counter-screen for tau fibril formation inhibitors; 280,000 compounds, 0.93% hits; tau K18 P301L Alexa594 fluorescence, heparin fibrillization; AID 1463; Potency, µM (doses to about 57.7 µM); further: nearly all actives have a fitted effect of over 55% in size
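Human tau K18 P301L (15 uM unlabeled, 0.24 uM Alexa 594-labeled) in 100 mM sodium acetate pH 7 with 20 uM heparin, 6 hr at 37 C. ThT 30 uM added, 1 hr ambient; Alexa 594 FP and total fluorescence read at 555/632 nm.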
Hits are given with their value; i = inactive; ? = inconclusive; nt = not tested or not shown; [ ] = another dose, or the depositor's remark. An excerpt weighted towards active compounds, which were near 5.3% of everything screened. Unless noted, the call rests on the fitted dose curve; in most records, active means well fitted curve in the direction sought with a large enough effect; inconclusive means small, poorly fitted or top-dose-only effect, or another doubt; inactive means no such curve, though single readings can be large; an effect the other way counts as inactive or inconclusive.

SMILES	Tau FP inhib	FBPA coupling cs	Tau fibril ThT	Sfp PPTase inh	JMJD2E inh	Tau fluor cs
N#Cc1c(N2CCOCC2)nc(N)c2c(N)nc3c(c12)CC(CCl)O3 (stereo not given)	i	i	i	i	?	i
O=c1cc(O)sc2ccccc12	i	i	i	i	i	i
CNc1cc2c(Nc3cccc(Br)c3)ncnc2cn1	nt	-50	nt	i	nt	nt
Clc1ccccc1CN1CCN(/N=C/C=C/c2ccco2)CC1	i	i	?	56.2µM	?	i
CN1C(=O)CC(NNC(=O)c2ccccc2)C1=O (stereo not given)	i	i	i	i	i	i
Cc1ccc(S(=O)(=O)/N=C2\C=C(Nc3cccc(C(=O)O)c3)C(=O)c3ccccc32)cc1	nt	-46.6	nt	i	nt	nt
CCOc1ccc2[nH]c(=O)c(C(c3nnnn3CC3CCCO3)N3CCc4ccccc4C3)cc2c1 (stereo not given)	i	-30	i	i	?	i
COCc1c(C(=O)N/N=C\c2ccccn2)nnn1-c1nonc1N	nt	i	nt	56.2µM	nt	nt
CC1CCCCN1C(=O)Cn1cc(/C=C2/C(=O)Nc3ccccc32)c2ccccc21 (stereo not given)	i	nt	10µM	i	i	?
C=CCCN(Cc1ccc(OC)cc1)S(=O)(=O)c1ccccc1Br	nt	i	nt	i	nt	nt
O=C1N=C(O)CN1/N=C/c1ccc(-c2ccc([N+](=O)[O-])cc2)o1	i	nt	10µM	nt	i	i
CCOC(=O)Cc1c(C)c2ccc(N(CC)CC)cc2oc1=O	?	i	14µM	i	?	i
c1cncc(-c2nc(NCCN3CCOCC3)c3ccccc3n2)c1	i	i	i	i	i	i
O=C(c1ccc2c(c1)CCN2S(=O)(=O)c1ccc(Cl)cc1)N1CCN(c2ccccc2)CC1	i	nt	i	nt	nt	i
CCOC(=O)N1CCN(S(=O)(=O)c2ccc(C(=O)NNc3nc4cc(C)cc(C)c4s3)cc2)CC1	?	i	i	i	25.1µM	?
COC(=O)[C@@]1(Cc2ccc(F)cc2)[C@H]2c3cc(C(=O)N4CCCC4)n(Cc4ccc(C)c(F)c4F)c3C[C@H]2CN1C(=O)c1ccccc1	i	i	i	i	i	i
C=C(C(C)=O)C(O)c1ccc(C(F)(F)F)cc1 (stereo not given)	i	i	i	i	i	i
O=C(Nc1ccc(N2CCOCC2)cc1)C1CC(=O)N(c2ccccc2)C1 (stereo not given)	i[2.34 µM]	i	4.47µM	i	i	i
Cc1nc2ccc(S(=O)(=O)NC(C(=O)N3CCN(c4cccc(Cl)c4)CC3)C(C)C)cc2s1 (stereo not given)	i	nt	?	nt	nt	i
O=[N+]([O-])c1cccc(N=Cc2sc3ccccc3c2O)c1	i	i	?	i	28µM	i
CC(=O)Oc1cc2oc(=O)cc(C)c2cc1OC(C)=O	i	i	?	79.4µM	?	i
CCc1ccc(NC(=S)N(Cc2ccc(Cl)cc2)Cc2ccc(C(=O)O)cc2)cc1	i	i	i	18µM	i	i
c1csc(-c2nc3c4ccccc4c4ccccc4c3[nH]2)c1	?	i	?	i	?	13µM[quencher]
CCN(CC)c1cc(C)c2cc(NC(=O)/C=C/c3ccccc3Cl)ccc2n1	i	nt	3.5µM	nt	nt	7.9µM[quencher]
CCCN(CCC)C(=O)c1cc([N+](=O)[O-])cc2c1-c1ccc([N+](=O)[O-])cc1C2=C(C#N)C#N	?	-31.9	31.6µM	50.1µM	?	?
SMILES	Tau FP inhib	FBPA coupling cs	Tau fibril ThT	Sfp PPTase inh	JMJD2E inh	Tau fluor cs
CC(=O)N(C)c1ccc(N=Cc2c(O)ccc3ccccc23)cc1	nt	i	nt	i	nt	nt
CCOc1ccc(S(=O)(=O)NCC(c2ccco2)S(=O)(=O)c2ccc(F)cc2)cc1 (stereo not given)	i	nt	i	nt	nt	i
O=C(/C=C\c1ccc(O)c(O)c1)O[C@@H](Cc1ccc(O)c(O)c1)C(=O)O	i	i	?	50µM	4.5µM	i
CCCCOC(=O)c1c(C)oc2ccc(NS(=O)(=O)c3ccc4c5c(cccc35)C(=O)N4)cc12	i	i	?	i	?	16µM[quencher]
CC[C@H](C)[C@H](NC(=O)[C@@H](NC(=O)[C@@H](NC(=O)[C@H](CCC(=O)O)NC(=O)[C@H](CCC(=O)O)NC(=O)[C@H](CCC(=O)O)NC(=O)[C@H](C)NC(=O)[C@@H](N)CC(C)C)C(C)C)C(C)C)C(=O)N[C@@H](CCCNC(=N)N)C(=O)N[C@@H](CO)C(=O)N[C@@H](C)C(=O)N[C@@H](CC(N)=O)C(=O)N[C@@H](Cc1ccccc1)C(=O)N[C@H](C(=O)N[C@@H](CC(=O)O)C(=O)N[C@@H](CC(N)=O)C(=O)O)[C@@H](C)O	nt	i	nt	i	nt	nt
Fc1ccc(CNc2nc3c(-c4ccc(F)cc4)nnn3c3ccccc23)cc1	i	nt	i	nt	nt	i
O=C1c2ccccc2C(=O)N1c1cccc(-c2nc3ccccc3o2)c1	i	i	i	i	i	i
Nc1[nH]n2c(=O)c3c(nc2c1N=Nc1ccc(Cl)cc1)CCCC3	i	i	1.41µM	i	i	i
Cc1ccc(CCNC(=O)CCCn2c(=O)c3ccccc3n(Cc3ccccc3C)c2=O)cc1	i	nt	i	nt	nt	i
Cc1[nH]c2ccccc2c1/C=N/Nc1nc(N2CCCCC2)nc(N2CCCCC2)n1	?	i	?	i	i	10µM[quencher]
CN1C/C(=C\c2ccc(N3CCOCC3)cc2)C(=O)/C(=C/c2ccc(N3CCOCC3)cc2)C1	i	i	0.63µM	i	i	i
CC1(C)Cc2c(C#N)c(N3CCN(C(=O)c4ccccc4)CC3)nc(-c3ccco3)c2CS1	i	i	i	20µM	i	i
COc1cc(/C=N/Nc2nc(C)cc(=O)[nH]2)cc(OC)c1O	nt	i	nt	?	nt	nt
CC(=O)OC/C=C(C)/C=C/C=C(C)/C=C/C1=C(C)CCCC1(C)C	?	i	?	i	i	i
Cc1nn2c(=O)cc(COC(=O)c3cccc(NC(=O)c4ccc(F)cc4)c3)nc2s1	i	nt	?	nt	nt	i
CCOc1ccc(NS(=O)(=O)c2ccc3[nH]cc(C(=O)NC4CCCC4)c(=O)c3c2)cc1	25.1µM	nt	i	nt	nt	?
COc1ccc(C2CC(=O)N(CC(=O)Nc3ccc(C(F)(F)F)cc3)c3ccccc3S2)cc1 (stereo not given)	?	nt	i	nt	nt	i
Cc1ccc(S(=O)(=O)N[C@H]2COC(=O)C/C=C\[C@@H](C)[C@H](NS(=O)(=O)c3ccc(C)cc3)COC(=O)C/C=C\[C@H]2C)cc1	i[11.6 µM]	i	i[11.5 µM]	i	nt	i[11.6 µM]
COc1cc(/C=C/c2sc3ccccc3[n+]2CCCS(=O)(=O)[O-])ccc1O	i	-34	i	6.3µM	i	i
CC1(C)Cc2c(c(N3CCOCC3)nc3sc(C(N)=O)c(N)c23)CO1	i	-30.4	i	14.1µM	?	i
Cn1c(=O)[nH]c(=O)c2c1nc(N1CCNCC1)n2Cc1ccccc1	nt	i	nt	i	nt	nt
O=C(CN1C(=O)c2cccnc2Sc2ccccc21)Nc1cc(F)ccc1F	i	nt	i	nt	nt	i
Cc1cc(C)c(NC(=O)CSc2nnc(Cc3cccn3C)n2-c2ccc(F)cc2)c(C)c1	i	i	i	50.1µM	i	i
Cc1nn(-c2ccccc2)c(C)c1/C=N/n1c(-c2ccc(Cl)cc2)n[nH]c1=S	i	i	i	i	i	i
Clc1ccc(SCCOCCN2CCOCC2)cc1	nt	i	nt	i	nt	nt
Cc1cc(-c2csc(N)n2)c(C)n1CCC(C)C	i	i	?	50µM	i	?
COc1cc(/C=C2\SC(=O)N(CC(=O)Nc3ccccc3F)C2=O)cc(Cl)c1O	nt	i	nt	i	nt	nt
